The results in this text go back to PubChem BioAssay (Tox21).

SMILES strings stand for the structures. Results filed as inconclusive are left out. The source made the active and inactive calls. Unless noted, the call rests on the fitted dose curve.

Experiment [1] is described as follows: Nuclear factor erythroid 2-related factor 2/antioxidant responsive element (Nrf2/ARE) small molecule agonists: qHTS cell viability counter screen in human keratinocytes (AID 1919968; active means well fitted curve in the direction sought with a large enough effect in the repeat runs; an effect the other way counts as inactive or inconclusive; further: nearly all actives have a fitted effect of over 55% in size). In short, it runs like this:
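Fluorescence read-out from CellTiter-Fluor after 1 h at 37 C. Wells held HaCaT-derived ARE-luciferase reporter cells (1,500/well) treated 23 h with DMSO-dissolved compounds. Run in the same wells as the luciferase agonist read.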
Background: Quantitative high-throughput screening tests each substance at several concentrations.

Experiment [2] in a line: Nuclear factor erythroid 2-related factor 2/antioxidant responsive element (Nrf2/ARE) small molecule agonists: luciferase reporter gene qHTS assay in human keratinocytes (AID 1919969). Further: nearly all actives have a fitted effect of over 35% in size. For orientation: Reporter assays use an easily measured gene product as a stand-in for the process of interest.
The target of experiment [3] is Gonadotropin-releasing hormone receptor (Homo sapiens) (UniProt P30968). The experiment is described as follows: Human gonadotropin-releasing hormone receptor (GnRHR) small molecule agonists, calcium flux assay in GnRHR-HEK293 cells (AID 1920063). Further: nearly all actives have a fitted effect of over 35% in size. Put shortly: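 Calcium-dye fluorescence, Ex/Em=480/540, recorded every 1 sec over 3 min after compound addition to GnRHR-HEK293 cells. Cells had been seeded 18 hours earlier and dye-loaded for 1 hour at 37 C. Fifteen concentrations, triplicates.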
Sequence of Gonadotropin-releasing hormone receptor (Homo sapiens) (P30968 whole entry, looked up): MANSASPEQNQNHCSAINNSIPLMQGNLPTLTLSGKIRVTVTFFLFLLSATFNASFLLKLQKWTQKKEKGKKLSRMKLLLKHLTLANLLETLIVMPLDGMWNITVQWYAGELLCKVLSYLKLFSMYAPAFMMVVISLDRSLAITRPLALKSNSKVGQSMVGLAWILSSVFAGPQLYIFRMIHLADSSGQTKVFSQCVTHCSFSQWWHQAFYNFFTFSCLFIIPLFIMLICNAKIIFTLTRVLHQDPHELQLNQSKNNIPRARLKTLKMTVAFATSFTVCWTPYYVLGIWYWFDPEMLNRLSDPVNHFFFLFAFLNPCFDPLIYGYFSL
Background: Calcium assays in cells follow changes in intracellular calcium, usually with a dye or a luminescent sensor.

Experiment [4] concerns the target KiSS-1 receptor (Homo sapiens) (UniProt Q969F8). The experiment is described as follows: Human kisspeptin (KISS1R) small molecule agonists, calcium flux assay in KISS1R-HEK293 cells (AID 1920064; active means well fitted curve in the direction sought with a large enough effect in the repeat runs; an effect the other way counts as inactive or inconclusive). In short, it runs like this:
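Calcium flux read-out: kinetic fluorescence at Ex/Em=480/540, 1 s intervals over 3 min, after pin-tool compound addition to dye-loaded KISS1R-HEK293 cells. Fifteen concentrations, triplicates.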

Experiment [5] in a line: p53 small molecule agonists, cell-based qHTS assay with rat liver microsomes (AID 1963578). Put shortly: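 Each plate received p53RE-bla cells, then compound, then rat liver microsomes and NADPH (both 0.5 mg/mL final). Plates were held 16 h at 37 C, and beta-lactamase activity was detected with LiveBLAzer over 2 h.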
A short description of experiment [6]: p53 small molecule agonists, cell-based qHTS assay with human liver microsomes: qHTS cell viability counter screen (AID 1963579). Further: nearly all actives have a fitted effect of over 45% in size. In short, it runs like this: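 Tox21 library compounds, delivered from DMSO stocks, were tested on p53RE-bla cells together with 0.5 mg/mL human liver microsomes and 0.5 mg/mL NADPH (final) over 16 h at 37 C; CellTiter-Glo luminescence served as the cytotoxicity measure.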

Experiment [7] can be described thus: p53 small molecule agonists, cell-based qHTS assay with rat liver microsomes: qHTS cell viability counter screen (AID 1963580). Further: nearly all actives have a fitted effect of over 45% in size. In short, it runs like this: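 Rat liver microsome (0.5 mg/mL final) and NADPH (0.5 mg/mL final) co-incubation with compounds for 16 h at 37 C on HCT-116 p53RE-bla cells; cytotoxicity taken from intracellular ATP luminescence.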
Experiment [8] in a line: p53 small molecule agonists, cell-based qHTS assay: qHTS cell viability counter screen (AID 1963581). Further: nearly all actives have a fitted effect of over 45% in size. In short, it runs like this: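 Cytotoxicity read-out: ATP-based luminescence (CellTiter-Glo, 30 min RT) measured in the same wells as the p53 reporter assay, HCT-116 p53RE-bla cells, 16 h compound exposure at 37 C.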
Experiment [9] can be described thus: p53 small molecule agonists, cell-based qHTS assay (AID 1963582; active means well fitted activation curve with a large enough effect in the signal ratio in the repeat runs, not every such curve was filed as active; the % refers to the signal ratio). Put shortly:
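Fluorescence intensity read-out of a beta-lactamase reporter under a p53 response element. Cells were exposed to DMSO-dissolved compounds for 16 h at 37 C, then developed with FRET substrate for 2 h at RT.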

Experiment [10] deals with 5-hydroxytryptamine receptor 2A (Homo sapiens) (UniProt P28223). The experiment is described as follows: 5-hydroxytryptamine receptor 2A (HTR2A) small molecule antagonists, cell-based qHTS assay (AID 1963586). Further: nearly all actives have a fitted effect of over 45% in size. In short, it runs like this: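 CHO cells stably expressing human HTR2A were plated for 18 h at 37 C, then loaded with calcium dye for 1 h. Compounds were preincubated 5 min at room temperature before DOI (4 nM solution) was added. Kinetic fluorescence was read for 3 min.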
Sequence of 5-hydroxytryptamine receptor 2A (Homo sapiens) (P28223 whole entry, looked up): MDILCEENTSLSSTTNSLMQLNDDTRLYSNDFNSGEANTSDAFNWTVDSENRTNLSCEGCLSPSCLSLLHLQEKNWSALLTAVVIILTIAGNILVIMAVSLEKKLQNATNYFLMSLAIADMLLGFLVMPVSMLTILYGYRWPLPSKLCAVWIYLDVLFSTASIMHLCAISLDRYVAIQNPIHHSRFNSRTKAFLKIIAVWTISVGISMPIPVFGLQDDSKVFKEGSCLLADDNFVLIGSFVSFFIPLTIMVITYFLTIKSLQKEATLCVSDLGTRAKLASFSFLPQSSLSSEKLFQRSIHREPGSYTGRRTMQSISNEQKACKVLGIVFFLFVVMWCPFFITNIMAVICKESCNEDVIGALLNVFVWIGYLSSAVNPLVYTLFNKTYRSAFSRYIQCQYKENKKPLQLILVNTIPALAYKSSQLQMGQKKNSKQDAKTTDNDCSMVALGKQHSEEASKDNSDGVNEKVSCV

Experiment [11] has the same target. The experiment is described as follows: 5-hydroxytryptamine receptor 2A (HTR2A) small molecule agonists, cell-based qHTS assay (AID 1963587). Further: nearly all actives have a fitted effect of over 30% in size. Put shortly: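 Kinetic calcium-flux fluorescence (2 min, 1 sec intervals) after compound addition in agonist mode. HTR2A-CHO cells were cultured 18 h, then dye-loaded 1 h at 37 C.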
The target of experiment [12] is Muscarinic acetylcholine receptor M1 (Homo sapiens) (UniProt P11229). The experiment is described as follows: Cholinergic receptor muscarinic 1 (CHRM1) small molecule antagonists, cell-based qHTS assay (AID 1963588). Further: nearly all actives have a fitted effect of over 40% in size. Further: potency means the concentration at half of the fitted maximal effect. In short, it runs like this:
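Compounds were tested at 15 concentrations in three independent runs. Dye-loaded CHRM1-CHO cells were exposed 5 min at room temperature before stimulation by acetylcholine added at 50nM. Intracellular calcium was read kinetically on FDSS for 3 min.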

For experiment [13] the target is unchanged. The experiment is described as follows: Cholinergic receptor muscarinic 1 (CHRM1) small molecule agonists, cell-based qHTS assay (AID 1963589). Further: nearly all actives have a fitted effect of over 35% in size. In short, it runs like this: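 Calcium flux read-out: kinetic fluorescence at 1 sec intervals after pin-tool compound addition to dye-loaded CHRM1-CHO cells (human M1). Agonist mode; 15 concentrations tested in triplicate independent runs.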

The nature of experiment [14]: cAMP Responsive Elements (CRE) small molecule agonists, cell-based qHTS assay (AID 1963590). In short, it runs like this: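 Beta-lactamase reporter readout: LiveBLAzer B/G FRET substrate, 2 h at room temperature, added after 3 h compound treatment of CRE-bla HEK 293T cells at 37 C/5% CO2.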
Experiment [15] in a line: cAMP Responsive Elements (CRE) small molecule antagonists, cell-based qHTS assay (AID 1963591; active means well fitted inhibition curve with a large enough effect in the signal ratio in the repeat runs, not every such curve was filed as active; the % refers to the signal ratio). In short, it runs like this: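 HEK293T CRE-bla; 18 h preincubation; compound pin-transfer; NKH477 0.25 uM final, 3 h, 37 C; LiveBLAzer FRET substrate 2 h RT.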
The target in experiment [16] is Beta-2 adrenergic receptor (Homo sapiens) (UniProt P07550). The experiment is described as follows: Adrenergic beta2 receptor (ADRB2) small molecule antagonists, cell-based qHTS assay (AID 1963592). Further: series mostly up to about 92 µM; nearly all actives have a fitted effect of over 50% in size. Put shortly:
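Assay format: CHO-ADRB2 cells, 18-20hr seeding at 37C/5% CO2, then compound plus 1nM isoproterenol agonist mix for 0.5hr RT. Homogeneous time-resolved fluorescence cAMP detection after 1hr, expressed as 665/615 nm ratio.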

For experiment [17] the target is unchanged. The experiment is described as follows: Adrenergic beta2 receptor (ADRB2) small molecule agonists, cell-based qHTS assay (AID 1963593).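 Further: CHO cells stably overexpressing human ADRB2.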 In short, it runs like this:
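CHO cells stably over-expressing ADRB2 were plated overnight at 37C, then dosed with compounds plus a stimulation mix containing 100uM IBMX and 25uM Ro-20-1724 for 0.5hr at room temperature. cAMP was measured by HTRF competition, 1hr.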

Experiment [18] addresses D(2) dopamine receptor (Homo sapiens) (UniProt P14416). The experiment is described as follows: Dopamine D2 receptor (DRD2) small molecule agonists, cell-based qHTS assay (AID 1963594). Further: nearly all actives have a fitted effect of over 35% in size. In short, it runs like this:
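cAMP accumulation in DRD2-HEK293 cells measured by HTRF after 1 h detection; compounds added 10 min before NKH477 (200nM […]) forskolin-analogue stimulation, 30 min at room temperature, with Ro20-1724 present at 0.1 mM final.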

For experiment [19] the target is unchanged. The experiment is described as follows: Dopamine D2 receptor (DRD2) small molecule antagonists, cell-based qHTS assay (AID 1963595; active means well fitted inhibition curve with a large enough effect in the signal ratio in the repeat runs, with a control signal flat; the % refers to the signal ratio). Put shortly:
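HEK293 cells stably expressing DRD2 were preincubated with 0.1 mM Ro20-1724, then with compound for 10 min at room temperature. Cells were stimulated with 200 nM NKH477 plus 12 nM quinpirole for 30 min, and cAMP was read by HTRF.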

Experiment [20] is described as follows: G protein-coupled receptor (GPCR) small molecule agonists, calcium flux assay: HEK293 wild type cell line counter screen (AID 1920065). Put shortly:
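Agonist mode; 18 h seeding at 37 C, 1 h dye load at 37 C; compounds pinned from DMSO, ATP as positive control; kinetic fluorescence 480/540 nm, 3 min, 1 s reads; 15 concentrations, triplicate.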

Sequence of Beta-2 adrenergic receptor (Homo sapiens) (P07550 whole entry, looked up): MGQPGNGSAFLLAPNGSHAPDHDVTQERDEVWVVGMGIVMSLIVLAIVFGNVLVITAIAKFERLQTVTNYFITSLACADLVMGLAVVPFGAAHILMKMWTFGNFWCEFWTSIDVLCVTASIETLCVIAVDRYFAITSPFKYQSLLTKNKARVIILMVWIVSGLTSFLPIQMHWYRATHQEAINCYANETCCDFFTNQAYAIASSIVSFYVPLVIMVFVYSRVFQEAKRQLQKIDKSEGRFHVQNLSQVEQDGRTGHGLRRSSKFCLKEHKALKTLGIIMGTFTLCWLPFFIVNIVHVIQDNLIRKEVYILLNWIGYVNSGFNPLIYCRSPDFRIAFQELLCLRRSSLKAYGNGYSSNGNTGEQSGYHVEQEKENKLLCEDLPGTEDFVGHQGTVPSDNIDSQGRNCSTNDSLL
Sequence of Muscarinic acetylcholine receptor M1 (Homo sapiens) (P11229 whole entry, looked up): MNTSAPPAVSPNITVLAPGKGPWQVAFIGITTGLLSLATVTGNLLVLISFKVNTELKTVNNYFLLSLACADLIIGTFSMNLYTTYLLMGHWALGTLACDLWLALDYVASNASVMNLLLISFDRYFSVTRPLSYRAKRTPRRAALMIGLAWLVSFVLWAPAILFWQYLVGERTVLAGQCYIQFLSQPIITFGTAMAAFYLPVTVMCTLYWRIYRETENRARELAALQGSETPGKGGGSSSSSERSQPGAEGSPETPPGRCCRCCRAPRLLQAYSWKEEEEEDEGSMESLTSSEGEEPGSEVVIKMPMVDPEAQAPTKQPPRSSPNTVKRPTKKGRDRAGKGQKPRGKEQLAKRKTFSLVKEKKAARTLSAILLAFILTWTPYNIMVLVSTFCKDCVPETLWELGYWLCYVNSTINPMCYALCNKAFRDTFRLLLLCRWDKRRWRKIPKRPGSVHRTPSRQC
Sequence of D(2) dopamine receptor (Homo sapiens) (P14416 whole entry, looked up): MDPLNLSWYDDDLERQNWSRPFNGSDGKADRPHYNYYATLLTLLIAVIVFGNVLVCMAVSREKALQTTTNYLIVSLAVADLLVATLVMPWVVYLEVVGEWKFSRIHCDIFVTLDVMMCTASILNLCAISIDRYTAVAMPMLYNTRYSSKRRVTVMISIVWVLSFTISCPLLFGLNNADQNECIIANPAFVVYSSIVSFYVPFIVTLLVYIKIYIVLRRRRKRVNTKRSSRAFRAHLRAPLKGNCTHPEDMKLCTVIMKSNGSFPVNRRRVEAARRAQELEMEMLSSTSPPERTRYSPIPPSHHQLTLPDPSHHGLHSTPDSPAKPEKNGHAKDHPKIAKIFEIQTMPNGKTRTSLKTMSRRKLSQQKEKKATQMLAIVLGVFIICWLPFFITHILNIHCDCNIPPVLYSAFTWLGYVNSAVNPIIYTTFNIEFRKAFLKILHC
Sequence of KiSS-1 receptor (Homo sapiens) (Q969F8 whole entry, looked up): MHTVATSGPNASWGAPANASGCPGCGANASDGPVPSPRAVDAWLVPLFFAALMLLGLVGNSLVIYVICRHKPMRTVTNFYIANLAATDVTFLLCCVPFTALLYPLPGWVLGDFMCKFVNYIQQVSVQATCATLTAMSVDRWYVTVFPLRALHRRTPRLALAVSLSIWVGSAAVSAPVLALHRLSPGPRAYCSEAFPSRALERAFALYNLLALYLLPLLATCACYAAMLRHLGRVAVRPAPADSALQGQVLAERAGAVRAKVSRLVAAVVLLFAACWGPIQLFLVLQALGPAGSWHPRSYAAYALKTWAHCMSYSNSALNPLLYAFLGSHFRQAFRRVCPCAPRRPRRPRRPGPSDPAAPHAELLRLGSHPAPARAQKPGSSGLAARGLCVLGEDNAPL

As to `Nc1ccccc1C(=O)OCC(O)CO` (stereo not given), the Potency result in [1], in experiment [2], in [3], in experiment [4], in experiment [5] and in experiment [6] was “inactive” throughout. Moreover, the Potency entry in experiment [7], in [8], in [9], in [10], in [11] and in experiment [12] was “inactive” in each case. Moreover, the Potency entry in experiment [13], in [14], in experiment [15], in experiment [16], in [17] and in experiment [18] was “inactive” in each case. In experiment [19], the Potency entry is “inactive”.

Take `CC[C@H](N)c1ccccc1`: the Potency entry in experiment [1], in [2], in experiment [3], in experiment [4], in [5] and in [6] was “inactive” each time. Moreover, the Potency entry in [7], in [8], in experiment [9], in experiment [10], in experiment [11] and in experiment [12] was “inactive” in each case. The Potency result in experiment [14], in experiment [15], in [16], in experiment [18] and in [19] was “inactive” throughout.

On to `FC(F)(F)c1ccc(Cl)cc1`, for which the Potency entry in experiment [1], in experiment [2], in [3], in experiment [4], in [5] and in experiment [6] was “inactive” throughout. Besides, the Potency entry in [7], in [8], in experiment [10], in experiment [11], in experiment [12] and in experiment [13] was “inactive” each time. In addition, the Potency entry in [14], in [15], in [16], in [17], in experiment [18] and in experiment [19] was “inactive” each time.

For the compound `CC1CN1` (stereo not given), the Potency entry in experiment [1], in experiment [2], in experiment [3], in experiment [4], in [5] and in experiment [6] was “inactive” each time. Further, the Potency entry in experiment [7], in experiment [8], in experiment [9], in [10], in experiment [11] and in [13] was “inactive” in each case. Moreover, the Potency entry in [14], in experiment [18] and in [19] was “inactive” each time. For the same compound, in [12], the Potency was 3.75 µM (active).

In the case of `C[C@]1(O)CC[C@H]2[C@@H]3CCC4=CC(=O)CC[C@]4(C)[C@@]3(F)[C@@H](O)C[C@@]21C`, the Potency result in experiment [1], in [2], in experiment [3], in experiment [4], in experiment [5] and in [6] was “inactive” throughout. Further, the Potency entry in experiment [7], in experiment [8], in experiment [9], in [10], in experiment [11] and in experiment [12] was “inactive” in each case. The Potency entry in experiment [13], in experiment [14], in experiment [15], in experiment [16], in experiment [18] and in [19] was “inactive” each time.

With `CC(C)(C1CCC(O)CC1)C1CCC(O)CC1` (stereo not given), the Potency entry in [1], in [2], in experiment [3], in [4], in [5] and in [6] was “inactive” in each case. The Potency result in experiment [7], in [8], in experiment [9], in [10], in experiment [11] and in experiment [12] was “inactive” throughout. The Potency result in experiment [13], in experiment [14], in [16], in [18] and in experiment [19] was “inactive” in each case.

Regarding `COP(N)(=O)SC` (stereo not given), the Potency entry in experiment [1], in [2], in experiment [3], in [4], in experiment [20] and in experiment [7] was “inactive” in each case. Moreover, the Potency result in experiment [9], in [11], in experiment [12], in [13], in experiment [14] and in experiment [15] was “inactive” in each case. For the same compound, the Potency result in [16], in experiment [17] and in experiment [19] was “inactive” throughout.
